# The source made the active and inactive calls. Calls follow the shape of the full dose curve.
# Test: qHTS drug screen for cell cycle checkpoint inhibitors in PARPi-resistant BRCA-mutant ovarian cancer cell lines. (AID 1963452)
# Settings: PEO1/OlaR viability, CellTiter-Glo luminescence, 96 h, stronger effect = lower value
# Text: Women's Malignancies Branch, Center for Cancer Research (CCR),
# National Cancer Institute (NCI), National Institutes of Health (NIH), Bethesda, MD
# Poly (ADP-ribose) polymerase inhibitors (PARPis) have changed the treatment paradigm in breast cancer gene (BRCA) - mutant high-grade serous ovarian carcinoma (HGSC). However, most patients eventually develop resistance to PARPis, highlighting an unmet need for improved therapeutic strategies. Using high-throughput drug screens, we identified ataxia telangiectasia and rad3-related protein/checkpoint kinase 1 (CHK1) pathway inhibitors as cytotoxic and further validated the activity of the CHK1 inhibitor (CHK1i) prexasertib in PARPi-sensitive and -resistant BRCA-mutant HGSC cells and xenograft mouse models. CHK1i monotherapy induced DNA damage, apoptosis, and tumor size reduction. We then conducted a phase 2 study (NCT02203513) of prexasertib in patients with BRCA-mutant HGSC. The treatment was well tolerated but yielded an objective response rate of 6% (1 of 17; one partial response) in patients with previous PARPi treatment. […] BRCA reversion mutation in previously PARPi-treated BRCA-mutant patients was not associated with resistance to CHK1i.
# Among others, 1082 oncology drugs, both approved and investigational, were prioritized based on their status in clinical trial development. […] Drugs with average Z-AUC values less than -1.0 in all three cell lines were classified as "hits" resulting in 151 oncology drug hits. The screen also confirmed cross-resistance between olaparib and other PARPis (rucaparib, niraparib, and talazoparib) in PARPi-resistant PEO1/OlaR and PEO4.
# [1] G. L. Lin, K. M. Wilson, M. Ceribelli, B. Z. Stanton, P. J. Woo, S. Kreimer, E. Y. Qin, X. Zhang, J. Lennon, S. Nagaraja, P. J. Morris, M. Quezada, S. M. Gillespie, D. Y. Duveau, A. M. Michalowski, P. Shinn, R. Guha, M. Ferrer, C. Klumpp-Thomas, S. Michael, C. McKnight, P. Minhas, Z. Itkin, E. H. Raabe, L. Chen, R. Ghanem, A. C. Geraghty, L. Ni, K. I. Andreasson, N. A. Vitanza, K. E.Warren, C. J. Thomas, M. Monje, Therapeutic strategies for diffuse midline glioma from high-throughput combination drug screening. Sci. Transl. Med. 11, (2019).
# [2] T. M. Yamamoto, A. McMellen, Z. L. Watson, J. Aguilera, R. Ferguson, E. Nurmemmedov, T. Thakar, G. L. Moldovan, H. Kim, D. M. Cittelly, A. M. Joglar, E. P. Brennecke, H. Wilson, K. Behbakht, M. J. Sikora, B. G. Bitler, Activation of Wnt signaling promotes olaparib resistant ovarian cancer. Mol. Carcinog. 58, 1770 - 1782 (2019).
# PROTOCOL TABLE (as described by Inglese J, Shamu CE and Guy RK. 2007)
# SEQUENCE No. (e.g., 1, 2, 3, etc.); […] (e.g., Cells, Incubation, Reagent, etc.); VALUE; DESCRIPTION.
# 1; Compounds; 20nL; 1536-well white tissue culture-treated plates.
# 2; Cells; 5 uL; PEO1, PEO4, and PEO1/OlaR cells at 600 cells per well.
# 3; Incubation; 96 hr; 37C, 95% humidity, 5% CO2.
# 4; Reagent; 3 uL; CellTiter-Glo (Promega).
# 5; Incubation; 15 min; room temperature.
# 6; Detection; Luminescence, PHERAstar (BMG Labtech) plate reader.
# NOTES (numbers refer to Sequence numbers above)
# 1. MIPE 5.0 compounds were acoustically dispensed by Echo Acoustic Liquid Handler (Beckman Coulter Life Sciences). Each compound was plated at an 11-point concentration range with 1:3 dilution. Bortezomib, a proteasome inhibitor (final concentration, 20 uM), was used as a positive.
# 2. PEO1, PEO4, and PEO1/OlaR were trypsinized and dispensed in 5 uLof growth medium using a Multidrop Combi dispenser at a density of 600 cells per well to allow compounds to be present during the exponential growth phase.
# 3. Plates were incubated for 96 hours at standard incubator conditions and covered by a stainless steel gasketed lid to prevent evaporation.
# 4. Three microliters of CellTiter-Glo (Promega) were added to each well.
# 5. Plates were incubated at room temperature for 15 min with a stainless-steel lid in place.
# 6. Luminescence readings were taken using PHERAstar (BMG Labtech). […]
# [1] = measured here: PEO1 parental Z-AUC
Compound,Z-AUC,Z-AUC [1],Z-AUC (measured here: PEO4 Z-AUC)
Cc1cn([C@@H]2C[C@@H](O)[C@H](CO)O2)c(=O)[nH]c1=O,0.721 (inactive),0.778,0.771
Cn1cnc(-c2cc3nccc(Oc4ccc(NC(=S)NC(=O)Cc5ccccc5)cc4F)c3s2)c1,-0.0485 (inactive),0.327,0.301
CN(C)CCOc1cc(-c2cn[nH]c2)ccc1NC(=O)C1COc2ccccc2O1 (configuration not stated),1.15 (inactive),0.743,1.03
OC1CCC(Nc2ncc3nc(Nc4c(F)cc(F)cc4F)n([C@@H]4CCOC4)c3n2)CC1 (some centres not stated),0.218 (inactive),0.89,0.44
CS(=O)(=O)c1ccc(C2=C(c3ccccc3)C(=O)OC2)cc1,0.327 (inactive),0.543,0.0438
Cc1c(C(=O)Nc2ccc(N3C[C@@H](C)O[C@@H](C)C3)nc2)cccc1-c1ccc(OC(F)(F)F)cc1,0.823 (inactive),1.06,0.91
CNC(=O)c1ccc2c(C(=Nc3cccc(CN(C)C)c3)c3ccccc3)c(O)[nH]c2c1,-0.0393 (inactive),0.42,0.638
CC(C)(CO)[C@@H](O)C(=O)NCCC(=O)O,-0.0324 (inactive),0.0769,0.104
CCN(CC)CCCCNc1nc2cc(Cl)c(Cl)cc2nc1-c1ccc(-c2cccs2)s1,2.01 (inactive),0.897,0.59
Cc1cnc(Nc2cccc(CN3CCOCC3)c2)nc1Nc1cccc(S(=O)(=O)NC(C)(C)C)c1,-1.13 (inactive),-0.892,-1.26
CN(C)c1ccc(-c2nc3ncc(Cl)c(N4CCN(CC(=O)Nc5nccs5)CC4)c3[nH]2)cc1,-1.63 (inactive),-1.25,-1.61
COc1ccc(-c2nc3ccc(C4=NNC(=O)CC4C)cc3[nH]2)cc1 (configuration not stated),-0.406 (inactive),-0.248,0.0118
Cc1ccccc1C(=O)c1ccc(Nc2ccc(Br)cc2N)cc1Cl,-0.304 (inactive),0.73,0.429
CCC(c1ccc(O)cc1)C(CC)c1ccc(O)cc1 (configuration not stated),-0.216 (inactive),-0.74,-0.679
